A selection: hits, their analogues and other compounds. The true share with any hit is near 6.5%.
MARV entry inh = Marburg virus entry inhibition. Marburg virus pseudotyped entry inhibition, cell reporter. Potency, µM (doses to about 37.8 µM), actives largely listed as inhibitors. 1.8% of 300,000 active; calls by dose curve; tested in HEK293 cells
Lassa entry inh = blocks Lassa virus binding to or entry into cells; Lassa virus pseudotype entry inhibition, cell reporter; Potency, µM (highest dose often 37.9 µM), actives largely listed as inhibitors; 1.2% of 300,000 active; AID 540256; calls by dose curve; tested in HEK293 cells; further: nearly all actives have a fitted effect of over 50% in size
Vaccinia Venus = vaccinia inhibition (Venus reporter); Vaccinia virus Venus reporter expression, fluorescence; Potency, µM (doses to about 36.5 µM), actives largely listed as inhibitors; 0.46% of 330,000 active; AID 720580; calls by dose curve; tested in A549 cells; further: nearly all actives have a fitted effect of over 30% in size
HCMV antiviral = inhibitors of human cytomegalovirus | HFF cells, HCMV-luciferase reporter, 72 h; hits give low values | activity change, negative = inhibition, % at 57.5 µM | 4.5% of 410,000 active | AID 1259415; in the data active means activity change below about -60%; inconclusive means no clear call, values can overlap the other calls; inactive means above about -39%
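HFF cells seeded 16 h at 37C, treated with compounds, infected with luciferase-reporter HCMV at MOI 1 PFU/cell; luciferase read at 72 h post infection, normalized to buffer-only and Salinomycin controls.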
FMDV antiviral = antivirals against foot and mouth disease virus; 1.2% of 410,000 active; Potency, µM (top dose mostly 57.9 µM), hits mostly inhibitors; FMDV antiviral cell-based qHTS; calls by dose curve; tested in HEK293T cells; further: read-out not given here; nearly all actives have a fitted effect of over 45% in size
VACV mCherry inh = vaccinia inhibition (mCherry reporter); Vaccinia virus mCherry reporter infection, fluorescence; Potency, µM (top dose mostly 36.5 µM), hits mostly inhibitors; 0.63% of 310,000 active; AID 720579; calls by dose curve; tested in A549 cells; further: nearly all actives have a fitted effect of over 35% in size
A number is an active result; – = inactive; ? = inconclusive; · = no result shown; + = active, no number; ! = not active in a repeat.

SMILES | MARV entry inh | Lassa entry inh | Vaccinia Venus | HCMV antiviral | FMDV antiviral | VACV mCherry inh
CCC(C)(C)C1CCc2c(sc(N)c2C(N)=O)C1 (stereo unspecified) | ? | ? | – | -76 | ? | –
N/C(=N\OC(=O)c1ccc(=O)n(Cc2ccccc2)c1)c1ccccn1 | ? | ? | – | – | – | –
S=C1SCN(CC2CC2)CN1CC1CC1 | – | – | – | -77 | – | –
O=C(COC(=O)c1c2c(nc3ccccc13)/C(=C/c1ccco1)CC2)NC1CCCC1 | ? | 13µM | – | – | – | ?
CN(C)c1ccc(/C=N/n2c(COc3ccccc3)n[nH]c2=S)cc1 | – | 0.92µM | – | – | – | –
CC(=O)Nc1ccc(S(=O)(=O)N2c3ccccc3C(C)=CC2(C)C)cc1 | ? | ? | – | -80.4 | – | –
Cc1cc(C(=O)Nc2cccc(-c3nc(CNC(=O)c4cc5ccccc5[nH]4)c(C)o3)c2)c(C)o1 | · | · | – | · | – | –
Nc1nnc(Cc2ccc(Cl)cc2Cl)s1 | – | – | – | – | – | –
CCCN1C(=O)CC[C@@H](S(=O)(=O)c2ccccc2)[C@@H]1c1ccco1 | · | · | · | – | · | ·
COc1ccc2ccccc2c1/C=N/NC(=O)c1sc(N)c(C#N)c1C | – | ? | – | – | – | –
CC(C)(C)c1ccc(CN2N=Nc3ccccc3S2(=O)=O)cc1 | ? | 11.2µM | ? | ? | ? | ?
Cc1cc(NC(=O)c2sccc2C)n(-c2nc3ccccc3[nH]2)n1 | ? | – | ? | -70.1 | ? | ?
N#Cc1ccc(-c2ccc(OCC(=O)Nc3cccnc3)cc2)cc1 | ? | – | – | -69 | ? | –
Nc1nc2c(nc(Br)n2C2OC3COP(=O)(O)O[C@@H]3C2O)c(=O)[nH]1 (stereo partly specified) | ? | – | · | · | · | ·
O=C(c1ccccc1)c1ccc(NCCCn2ccnc2)c([N+](=O)[O-])c1 | ? | ? | – | ? | – | –
O=C(c1cccc(F)c1)N(Cc1cc2cc3c(cc2nc1N1CCOCC1)CCC3)CC1CCCO1 (stereo unspecified) | · | · | – | · | – | –
O=C(Nc1ccncc1)Nc1cccc(Cl)c1 | · | · | · | – | – | ·
C[C@@H]1O[C@@H](OC[C@H]2O[C@@H](Oc3c(-c4ccc(OCCO)c(OCCO)c4)oc4cc(OCCO)cc(O)c4c3=O)[C@H](O)[C@@H](O)[C@@H]2O)[C@H](O)[C@H](O)[C@H]1O | · | · | – | · | – | –
CCCc1cc(=O)oc2cc(OCC(=O)NCCCn3ccnc3)c(Cl)cc12 | · | · | · | -63 | – | ·
Cc1cccc(/C=C/C(=O)c2cc(Br)ccc(=O)c2O)c1 | ? | ? | – | -104 | ? | ·
CCOC(=O)N1CCN(C(=O)c2ccc(Oc3ccc([N+](=O)[O-])cc3)cc2)CC1 | – | – | – | -83 | ? | –
C=CCOC(=O)N[C@H](C(C(=O)OC)=C(C)NCc1ccccc1)c1ccc(Br)cc1 | – | · | · | · | · | ·
C(=N\Nc1nc2ccccc2s1)/c1ccc2c(c1)OCO2 | ? | ? | – | – | – | –
C[N+]1(CC(=O)c2ccccc2)CCc2ccccc2C1 (stereo unspecified) | · | · | – | · | · | –
O=C(Nc1ccc(F)cc1)C1C(c2ccccc2)C1(Cl)Cl (stereo unspecified) | – | – | – | -68 | ? | –
SMILES | MARV entry inh | Lassa entry inh | Vaccinia Venus | HCMV antiviral | FMDV antiviral | VACV mCherry inh
O=C(CSc1n[nH]c(-c2ccccc2Cl)n1)N1CCN(c2ccccc2)CC1 | · | – | – | – | 35.5µM | –
CCc1ccc2occ(CC(=O)Nc3nnc(C)s3)c2c1 | ? | – | – | – | – | –
CC(=O)O[C@@H]1N=C(c2ccccc2)c2ccccc2NC1=O | – | · | · | · | · | ·
CCC[C@@H]1Cc2c(sc3ncnc(N)c23)CO1 | – | · | · | · | · | ·
COc1ccc(-c2nc3cnc(N4CCNCC4)nc3n(Cc3cccs3)c2=O)cc1 | · | · | · | · | – | ·
C[C@H](CO)N1C[C@H](C)[C@@H](CN(C)Cc2ccc(Cl)c(Cl)c2)Oc2c(NC(=O)Cc3ccccc3)cccc2C1=O | · | · | ? | – | – | 5.6µM
Nc1c(Cl)ncnc1N/N=C/c1ccccn1 | ? | 2.5µM | ? | -99 | – | 2.2µM
CC1CCCN(S(=O)(=O)c2ccc(NC(=O)C3CCN(C(=O)c4ccco4)CC3)cc2)C1 (stereo unspecified) | – | – | – | -60.1 | – | –
O=C(Nc1ccc(Cl)c(Cl)c1)Nc1nccs1 | · | · | · | -66 | – | ·
COCCN(C(=O)c1cc(-c2ccco2)nc2ccccc12)c1c(N)n(Cc2ccccc2)c(=O)[nH]c1=O | · | · | · | -69.1 | – | ·
Cc1nn(C)cc1/C=N/NC(=S)Nc1ccc(Cl)cc1Cl | ? | – | – | – | – | –
O=C(c1ccc(F)c(F)c1)N1CCOc2ccc(CN3CCN(CCO)CC3)cc2C1 | · | · | – | · | – | –
CCOC(=O)CN(C)C(=O)c1cnn(-c2ncc3c(n2)-c2ccccc2CCC3)c1C | · | · | – | · | – | –
CC1CN(C(=O)c2ccccc2Nc2ccc(SC(F)F)cc2)CC(C)O1 (stereo unspecified) | ? | – | – | ? | – | –
COc1ccc(OC)c(N/C=C/C(=O)c2ccccc2)c1 | 1µM | ? | – | -78 | 6.3µM | –
CCc1ccc2[nH]c(=O)c(C(c3nnnn3CC3CCCO3)N3CCCc4ccccc43)cc2c1 (stereo unspecified) | 9.2µM | – | · | – | – | ·
COc1ccccc1-c1ccnc(-n2ncc(C(=O)NC3CCCN(Cc4ccccc4)C3)c2C)n1 (stereo unspecified) | · | · | – | · | – | –
CC(NC(=O)c1cc(F)ccc1F)c1nnc2n1CCN(Cc1ccccc1O)CC2 (stereo unspecified) | · | · | – | · | – | –
Cc1cc(=O)n2cc(-c3ccccc3)nc2[nH]1 | – | – | · | – | – | ·
CC(CCc1ccc(O)cc1)N1CCOc2c(O)cc(-c3nc4ccccc4s3)cc2C1 (stereo unspecified) | · | · | – | · | – | ?
COC(=O)CSc1cccc2c1C(=O)CC2c1ccccc1 (stereo unspecified) | · | · | – | – | – | –
Cc1cc(NC(=O)c2ccccc2Cl)ccc1NC(=O)c1ccccc1Cl | · | · | · | – | – | ·
Cc1ccc(NC(=O)c2cc(S(=O)(=O)NCCC3=CCCCC3)ccc2F)cc1F | ? | ? | ? | -70.5 | ? | ?
O=c1n(CC2CO2)c(=O)n(CC2CO2)c(=O)n1CC1CO1 (stereo unspecified) | 0.45µM | ? | ? | -62 | – | ?
O=C(COc1ccc(/C=N/NC(=O)c2cc3ccccc3o2)cc1Br)Nc1ccccc1 | ? | ? | ? | -100 | – | ?
SMILES | MARV entry inh | Lassa entry inh | Vaccinia Venus | HCMV antiviral | FMDV antiviral | VACV mCherry inh
CC(C)C[C@H]1COc2cc(Br)ccc2S(=O)(=O)N1Cc1cccc(Cl)c1 | · | · | · | – | · | ·
Cc1noc(C)c1CN1CCN2C(C(=O)Nc3ccccc3)=COC2=NC1=O | · | · | · | – | · | ·
CCOC(=O)c1c(NC(=S)NCc2ccccc2)sc2c1CCN(C(=O)OCC)C2 | – | – | – | – | – | –
Cc1ccc(CNC(=O)C2CCN(S(=O)(=O)c3cn(C)cn3)CC2)cc1 | · | – | – | ? | – | –
Cc1c(C(=O)OCc2nc3scc(-c4ccccc4)c3c(=O)[nH]2)cccc1[N+](=O)[O-] | ? | – | – | ? | 14µM | –
COc1ccccc1CC(Cc1nc2ccccc2[nH]1)c1nc2ccccc2[nH]1 (stereo unspecified) | ? | – | – | – | – | –
